Results from the supplement of paper PMC6607015.
Where a name gives a salt, the structure may show the parent alone.

Legend:
Settings in all cases: compound concentration in added solution (µM; 5 µl added to 20 µl cells): 10; 18 h
[1] = test system: A431; assay: LBPA endosome anti-LBPA integrated intensity (sum per cell), Z-score; higher = more LBPA staining
In short: (§1)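 Each value is a Z-score normalised in AcuityXpress from per-cell integrated LBPA or filipin intensity, taken over the whole cell or within LBPA endosomes. Duplicate 384-well imaging plates held 5 µl of 10 µM compound solution, onto which 3,500 HeLa MZ or A431 cells in 20 µl were seeded per well. After 18 h the cells were fixed in 4% PFA, stained with 6C4 anti-LBPA antibody, filipin, propidium iodide and CellTracker green, imaged four times per well at 20× and segmented in MetaXpress.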

[2] = test system: HeLa MZ; assay: as above
In short: as §1

[3] = test system: A431; assay: whole-cell filipin (free cholesterol) integrated intensity, Z-score; higher = more cholesterol staining
In short: as §1

[4] = test system: HeLa MZ; assay: as above
In short: as §1

[5] = test system: A431; assay: filipin (cholesterol) integrated intensity within LBPA endosomes, Z-score; higher = more cholesterol in LBPA endosomes
In short: as §1

[6] = test system: HeLa MZ; assay: as above
In short: as §1

Compound | LBPA endosome anti-LBPA integrated intensity (z-score) [1] | LBPA endosome anti-LBPA integrated intensity (z-score) [2] | whole-cell filipin (z-score) [3] | whole-cell filipin (z-score) [4] | filipin (z-score) [5] | filipin (z-score) [6]
COc1ccccc1OCC(O)CO (centres undefined) [Guaifenesin] | -0.398 | -0.463 | -0.553 | -0.523 | -0.471 | -0.504
c1ccc(CNc2ncnc3nc[nH]c23)cc1 [Aminopurine, 6-benzyl] | -0.375 | -0.475 | -0.69 | -0.144 | -0.46 | -0.279
CC(=O)[C@H]1CC[C@H]2[C@@H]3CCC4=CC(=O)CC[C@]4(C)[C@H]3CC[C@]12C [Progesterone] | 2.4 | 0.628 | 1.62 | 0.873 | 2.26 | 0.759
CCC1(c2ccccc2)C(=O)NCNC1=O [Primidone] | -0.559 | -0.0866 | -0.586 | -0.472 | -0.509 | -0.574
C[C@]12CC[C@@H]3c4ccc(O)cc4C[C@@H](CCCCCCCCC[S+]([O-])CCCC(F)(F)C(F)(F)F)[C@H]3[C@@H]1CC[C@@H]2O (some centres undefined) [Fulvestrant] | 1.44 | 1.71 | 1.52 | 1.48 | 1.64 | 2.16
CO[C@H]1/C=C/O[C@@]2(C)Oc3c(C)c(O)c4c(c3C2=O)C2=NC3(CCN(CC(C)C)CC3)NC2=C(NC(=O)/C(C)=C\C=C\[C@H](C)[C@H](O)[C@@H](C)[C@@H](O)[C@@H](C)[C@H](OC(C)=O)[C@@H]1C)C4=O [Rifabutin] | -0.125 | 1.08 | 0.49 | 0.136 | -0.0844 | 0.633
CCN[C@H]1CN(CCCOC)S(=O)(=O)c2sc(S(N)(=O)=O)cc21 [Brinzolamide] | -0.542 | -0.00126 | -0.549 | -0.378 | -0.517 | -0.377
C[C@]12CC[C@@H]3c4ccc(OS(=O)(=O)O)cc4CC[C@H]3[C@@H]1CCC2=O [Estropipate] | -0.486 | -0.706 | -0.265 | -0.499 | -0.418 | -0.5
CCC(C)n1ncn(-c2ccc(N3CCN(c4ccc(OCC5COC(Cn6cncn6)(c6ccc(Cl)cc6Cl)O5)cc4)CC3)cc2)c1=O (centres undefined) [Itraconazole] | 1.31 | 0.474 | 2.3 | 2.36 | 2.02 | 1.87
CN(C)C/C=C(/c1ccc(Br)cc1)c1cccnc1 [Zimelidine dihydrochloride monohydrate] | -0.281 | 0.0916 | -0.265 | -0.387 | 0.179 | 0.387
O=C(N/N=C/c1ccc([N+](=O)[O-])o1)c1ccc(O)cc1 [Nifuroxazide] | -0.723 | -1.67 | -0.848 | -0.476 | -0.646 | -0.646
COCCCOc1ccnc(C[S+]([O-])c2nc3ccccc3[nH]2)c1C (centres undefined) [Rabeprazole Sodium salt] | -0.587 | -0.545 | 0.0453 | 1.99 | -0.44 | -0.189
CC1CCc2c(N3CCC(O)CC3)c(F)cc3c(=O)c(C(=O)O)cn1c23 (centres undefined) [Nadifloxacin] | -0.419 | -1.21 | -0.24 | -0.254 | -0.402 | -0.471
CCN(CC)CCOC(=O)C(c1ccccc1)c1ccccc1 [Adiphenine hydrochloride] | -0.67 | -1.15 | -1.14 | -0.931 | -0.574 | -0.637
CN/C(=N\CCSCc1nc[nH]c1C)NC#N [Cimetidine] | -0.436 | -0.604 | -0.5 | -0.3 | -0.458 | -0.409
O=P(O)(O)C(Cl)(Cl)P(=O)(O)O [Clodronate] | -0.576 | -0.865 | -0.177 | -0.446 | -0.541 | -0.434
Nc1ccc(S(=O)(=O)Nc2nccs2)cc1 [Sulfathiazole] | -0.403 | -0.679 | -0.453 | 0.103 | -0.36 | -0.308
Cc1ccc(N(CC2=NCCN2)c2cccc(O)c2)cc1 [Phentolamine hydrochloride] | -0.384 | 0.635 | -0.578 | -0.161 | -0.477 | -0.0953
C[N+]1(C)CCC(OC(=O)C(O)(c2ccccc2)C2CCCC2)C1 (centres undefined) [Glycopyrrolate] | -0.432 | -0.329 | -0.296 | -0.075 | -0.498 | -0.443
O=C(O)COCCN1CCN(C(c2ccccc2)c2ccc(Cl)cc2)CC1 (centres undefined) [Cetirizine dihydrochloride] | -0.494 | -0.434 | -0.716 | -0.836 | -0.508 | -0.525
CC1=C(CC(=O)O)c2cc(F)ccc2/C1=C\c1ccc([S+](C)[O-])cc1 (centres undefined) [Sulindac] | -0.696 | -1.83 | -0.98 | -1 | -0.655 | -0.701
O=C1CC2(CCCC2)CC(=O)N1CCCCN1CCN(c2ncccn2)CC1 [Buspirone hydrochloride] | -0.302 | -0.586 | 0.536 | 0.427 | -0.00788 | 0.293

Compound | LBPA endosome anti-LBPA integrated intensity (z-score) [1] | LBPA endosome anti-LBPA integrated intensity (z-score) [2] | whole-cell filipin (z-score) [3] | whole-cell filipin (z-score) [4] | filipin (z-score) [5] | filipin (z-score) [6]
Cc1noc(NS(=O)(=O)c2ccc(N)cc2)c1C [Sulfisoxazole] | -0.641 | -0.742 | -0.79 | -0.499 | -0.574 | -0.486
Cc1cc(C)nc(NS(=O)(=O)c2ccc(N)cc2)n1 [Sulfamethazine sodium salt] | -0.34 | 0.511 | 0.128 | -0.158 | -0.422 | -0.588
COc1ccc2c(c1)c(CC(=O)O)c(C)n2C(=O)c1ccc(Cl)cc1 [Indomethacin] | -0.426 | 0.408 | -0.694 | -0.518 | -0.524 | -0.49
CN1C2CCCC1CC(NC(=O)c1nn(C)c3ccccc13)C2 (centres undefined) [Granisetron] | 0.179 | 1.05 | 0.826 | 0.449 | -0.132 | 0.382
Cn1nnc2c(C(N)=O)ncn2c1=O [Temozolomide] | -0.384 | 0.224 | -0.454 | 0.0676 | -0.437 | -0.627
CCOc1ccccc1OCC1CNCCO1 (centres undefined) [Viloxazine hydrochloride] | -0.217 | 0.639 | -0.124 | -0.0106 | -0.346 | -0.261
CC[C@H]1OC(=O)[C@H](C)[C@@H](O[C@H]2C[C@@](C)(OC)[C@@H](O)[C@H](C)O2)[C@H](C)[C@@H](O[C@@H]2O[C@H](C)C[C@H](N(C)C)[C@H]2O)[C@](C)(O)C[C@@H](C)CN(C)[C@H](C)[C@@H](O)[C@]1(C)O [Azithromycin] | 4.39 | 1.79 | 0.331 | 0.115 | 1.25 | 1.45
CNCC(O)c1ccc(O)c(O)c1 (centres undefined) [Racepinephrine HCl] | -0.253 | -0.0976 | 0.725 | 0.18 | -0.509 | -0.366
CC1(C)[C@@H](OC(=O)CCC(=O)O)CC[C@]2(C)[C@H]3C(=O)C=C4[C@@H]5C[C@@](C)(C(=O)O)CC[C@]5(C)CC[C@@]4(C)[C@]3(C)CC[C@@H]12 [Carbenoxolone disodium salt] | -0.362 | 0.399 | -0.0877 | 0.214 | -0.408 | -0.356
COCCOC(=O)C1=C(C)NC(C)=C(C(=O)OC/C=C/c2ccccc2)C1c1cccc([N+](=O)[O-])c1 (centres undefined) [Cilnidipine] | 0.601 | 0.589 | 1.38 | -0.377 | 0.591 | 0.579
Nc1nc2ccc(OC(F)(F)F)cc2s1 [Riluzole hydrochloride] | -0.418 | -0.758 | -0.48 | -0.459 | -0.501 | -0.474
CN(C)CC/C=C1/c2ccccc2Sc2ccc(Cl)cc21 [Chlorprothixene hydrochloride] | 4.13 | 2.63 | 1.46 | 0.54 | 2.61 | 2.32
Cc1ccccc1C(OCCN(C)C)c1ccccc1 (centres undefined) [Orphenadrine hydrochloride] | -0.188 | 0.0858 | -0.344 | 1.02 | 0.191 | 0.681
Clc1ccc(Nc2nnc(Cc3ccncc3)c3ccccc23)cc1 [Vatalanib] | -0.715 | -0.947 | -0.382 | -0.477 | -0.573 | -0.345
Oc1ncnc2[nH]ncc12 [Allopurinol] | -0.351 | 0.486 | -0.157 | -0.285 | -0.415 | -0.506
OC(CCN1CCCC1)(c1ccccc1)C1CCCCC1 (centres undefined) [Procyclidine hydrochloride] | -0.0883 | 0.3 | 0.506 | 0.736 | 0.0344 | 0.437
Cc1cc(-c2ccccc2)nnc1NCCN1CCOCC1 [Minaprine dihydrochloride] | -0.498 | -0.183 | -0.925 | -0.799 | -0.593 | -0.625
CCOC(=O)O[C@]1(C(=O)COC(=O)CC)CC[C@H]2[C@@H]3CCC4=CC(=O)C=C[C@]4(C)[C@H]3[C@@H](O)C[C@@]21C [Prednicarbate] | -0.408 | -0.375 | 0.46 | 0.0462 | -0.282 | -0.201
COc1ccccc1OCC(O)COC(N)=O (centres undefined) [Methocarbamol] | -0.567 | -0.641 | -0.741 | -0.777 | -0.492 | -0.501
CC(C)NCC(O)COc1cccc2[nH]ccc12 (centres undefined) [Pindolol] | -0.195 | -0.563 | -0.497 | -0.0997 | -0.329 | -0.129
COc1ccccc1N1CCN(CCCCNC(=O)c2ccc3ccccc3c2)CC1 | 2.82 | 1.25 | 2.45 | 2.22 | 2.37 | 3.33
Cc1cccc(Nc2ccccc2C(=O)O)c1C [Mefenamic acid] | -0.573 | -1.34 | -0.793 | -0.4 | -0.497 | -0.72
